HT1080-NT tox: kills 2HG-producing HT-1080-NT fibrosarcoma cells; HT-1080-NT fibrosarcoma viability, CellTiter-Glo ATP luminescence, 48 h; Potency, µM (highest dose often 46.1 µM), inactives show at the highest dose activity, negative = less viability, most hits filed as cytotoxic; 1.6% of 360,000 active; AID 686970;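 also: NT is the 2HG producing partner of a matched IDH1 knockdown line; potency is read from the fitted curve at half-maximal effect; 0% = DMSO-treated cells and -100% = media-only wells without cells; nearly all actives have a fitted effect of over 55% in size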
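750 cells/well, RPMI + 5% FBS; 2 h settle, compound pin-transfer, 48 h at 37 degrees C. CellTiter-Glo 10 min RT, luminescence. Normalized to DMSO and media-only wells.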
IL-1B inflam inh: inhibitors of inflammasome signaling (IL-1 beta secretion); THP-1 LPS/ATP IL-1B secretion, AlphaLISA, 16 h; stronger effect = lower value; activity change, % at 57.5 µM; 4.7% of 360,000 active; in the data active = activity change below about -50%; inconclusive = mostly about -30% to -49%
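Secreted IL-1B measured by AlphaLISA bead assay after 16 h compound exposure of THP-1 cells; compounds (final up to 57.5 uM) added 1 h before LPS (250 ng/mL) and ATP (1.25 mM) stimulation; lower signal means less secretion.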
TDP1 cell CPT: DT40-hTDP1 cell growth loss with CPT; chicken DT40 Tdp1-/-;hTDP1 cells + 20 nM CPT, ATP luminescence, 48 h; Potency, µM (top dose mostly 46.2 µM), inactives show at the top dose activity change, negative = growth inhibition, hits mostly inhibitors; 12% of 420,000 active; AID 686979; also: potency is read from the fitted curve at half-maximal effect; nearly all actives have a fitted effect of over 55% in size
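Chicken DT40 Tdp1-/- cells complemented with human TDP1, 400 cells/well, exposed to compounds plus 20 nM camptothecin for at least 48 h at 37 C; viability read as ATP content by CellTiter-Glo luminescence.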
DT40 TDP1 no CPT: qHTS for Inhibitors of human tyrosyl-DNA phosphodiesterase 1 (TDP1): qHTS in cells in absence of CPT; DT40 Tdp1-/- hTDP1 cells, no CPT, ATP luminescence, 48 h; Potency, µM (doses to about 46.2 µM), without a hit: at the highest dose activity change, negative = growth inhibition, most hits filed as inhibitors; 15% of 420,000 active; AID 686978, 2013; also: potency is read from the fitted curve at half-maximal effect; nearly all actives have a fitted effect of over 55% in size
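Seeded 400 DT40-hTDP1 cells/well (vehicle DMSO, no 20 nM CPT); pinned compounds; ≥48 hr at 37 °C; CellTiter-Glo luminescence as viability measure.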
uPA surface inh: cell surface uPA generation inhibition; cell surface uPA generation assay, qHTS; Potency, µM (series often up to 38.3 µM), for inactives: top-dose activity change, negative = inhibition, actives largely listed as inhibitors; 0.31% of 330,000 active; AID 540303; active = well fitted inhibition curve with a large enough effect; inconclusive = small, poorly fitted or top-dose-only effect; inactive = no such curve, though single readings can be large or run the other way; tested in mouse RAW 264.7 cells; also: potency is read from the fitted curve at half-maximal effect; nearly all actives have a fitted effect of over 55% in size
HT1080 IDH1KD tx: toxicity to HT-1080 IDH1 knockdown cells (counter line) | HT-1080 IDH1 knockdown viability, ATP luminescence, 48 h | Potency, µM (highest dose often 46.1 µM), for inactives: top-dose activity, negative = toxicity, hits mostly cytotoxic | 2% of 360,000 active | AID 686971;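 also: potency is read from the fitted curve at half-maximal effect; 0% = DMSO wells and -100% = cell-free medium wells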
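Knockdown cells (IDH1KD HT-1080) received compounds 2 h after plating at 750 cells/well and were kept 48 h at 37 °C in 5% FBS RPMI. A CellTiter-Glo luminescence read gave % activity for curve fitting.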
* hit, by the source's call; ? = inconclusive; nt = not tested or not shown; ! = a repeat was not active; [ ] = another dose, or the depositor's remark. The list is not random: actives were taken first. Their share in the collection is about 19%. Unless noted, calls follow the shape of the dose curve; as a rule, active = well fitted curve in the direction sought with a large enough effect; inconclusive = small, poorly fitted or top-dose-only effect, or another doubt; inactive = no such curve, though single readings can be large; an effect the other way counts as inactive or inconclusive. Unless noted, % is scaled to controls: 0 for no effect and ±100 for the full control effect.

SMILES	HT1080-NT tox	IL-1B inflam inh	TDP1 cell CPT	DT40 TDP1 no CPT	uPA surface inh	HT1080 IDH1KD tx
O=C(NCCN1Cc2ccccc2OC(c2ccccc2F)C1)c1cncs1 (configuration not stated)	nt	nt	-2%[9.04 µM]	?	nt	nt
C=CCNc1ncnc2c1ncn2[C@H]1CN(CCc2ccccc2)C[C@@H](CO)O1	24%	-4	?	-29%	nt	6%
Cc1c(OC(C)C(=O)NCc2ccccn2)ccc2c3c(c(=O)oc12)CCC3 (configuration not stated)	-5%	-13	?	?	-3%	-15%
Cc1nn2c(=O)cc(COc3ccc(/C=C(\C#N)C(=O)Nc4ccc(F)cc4)cc3)nc2s1	nt	nt	-13%	4%	nt	nt
CC1CCN(C(=O)c2ccc(S(=O)(=O)Cc3cccc(F)c3)c([N+](=O)[O-])c2)CC1	-11%	-86*	?	?	-5%	-8%
CCCn1cnc2scc(-c3ccc(C)c(C)c3)c2c1=O	-1%	8	?	21µM*	-6%	-11%
COc1cccc(-c2cc(NC(C)=O)c3ncc(-c4ccc(OC)c(OC)c4)n3c2)c1	-22%	-81*	?	21µM*	nt	-12%
Cc1cccc(-n2c3c(cc(-c4nc(-c5ccc(Cl)cc5)cs4)c2=O)C(=O)CC(C)(C)C3)c1	nt	nt	0%	-2%	nt	nt
CCOC(=O)c1sc2nc(C)nc(N3CCN(S(=O)(=O)c4ccccc4)CC3)c2c1C	2%	25	8.2µM*	6.5µM*	1%	3%
CCCCC(=O)NC(=O)NC(c1ccccc1)c1ccccc1	0%	0	?	?	-2%	-1%
O=C(CN1C(=O)/C(=C2\SC(=S)N(C3CCS(=O)(=O)C3)C2=O)c2ccccc21)Nc1ccccc1 (configuration not stated)	-5%	4	?	13µM*	-8%	5%
CC(=O)NCCc1ccc(C(=O)COC(=O)c2cccs2)cc1	7%	14	3%	-4%	nt	3%
CC1(C)CC(=O)C2=C(C1)OC1=C(C(=O)CC(C)(C)C1)C2c1ccc(O)cc1O	5.6µM*	-104*	2µM*	4µM*	nt	5µM*
CCOC(=O)c1c(NC(=O)CSc2nnc(-c3ccccc3)o2)sc(C(C)=O)c1C	10%	12	16µM*	23µM*	-5%	6%
CC(=O)Nc1ccc(NC(=O)C(C)Sc2nc3ccccc3c(=O)n2CC2CCCO2)cc1 (configuration not stated)	-2%	-5	?	?	-3%	-4%
Cc1ccc(Cl)cc1N1CCN(C(=O)C2CCN(S(=O)(=O)Cc3ccccc3)CC2)CC1	nt	nt	4.1µM*	13µM*	nt	nt
CC(C)(C)OC(=O)C[C@@H]1C/C=C\C[C@H](CC(=O)N(CCO)Cc2ccccc2)C(=O)NC[C@H](c2ccccc2)OC1=O	0%	-23	?	?	-6%	4%
COc1ccc(N(C(=O)CCl)C(C)(C(=O)Nc2c(C)cccc2C)c2ccccn2)cc1 (configuration not stated)	2%	17	-11%	-4%	15%	4%
CC(C)NC(=O)C1(C)CCCN1C(=O)c1cc(C#N)cs1 (configuration not stated)	24%	22	3%	-2%	nt	17%
CC(C)C(NC(=O)C1CCCCC1)C(=O)N1CCN(c2ccc(F)cc2)CC1 (configuration not stated)	3%	23	13µM*	16µM*	2%	2%
Cc1ccc(-c2nc(CCNC(=O)c3ccco3)cs2)cc1	7%	-2	2%	?	-3%	0%
COc1ccc(C(CNc2ncnc3sccc23)N(C)C)cc1OC (configuration not stated)	-24%	18	0%	-22%	-4%	-5%
N#Cc1ccccc1Cn1c(=O)n(C2CCCC2)c(=O)c2ccccc21	-3%	-18	16µM*	18µM*	-8%	-10%
O=C(N/N=C/c1cccs1)c1cccnc1	11%	17	1%	23µM*	1%	-4%
Cc1ccc(SC[C@H](c2ccccc2)N2CCN(CCc3ccccc3)CCC2=O)cc1	0%	18	?	21µM*	-5%	-4%
SMILES	HT1080-NT tox	IL-1B inflam inh	TDP1 cell CPT	DT40 TDP1 no CPT	uPA surface inh	HT1080 IDH1KD tx
COc1ccc(Br)cc1S(=O)(=O)N1CCN=C1c1ccccc1	0%	9	-30%	?	14%	4%
CCn1c(SCc2ccc(Cl)cc2)nnc1-c1ccccc1	-3%	-4	?	?	3%	-11%
CN1c2ccccc2C(C)(C)C12CC(c1cccc(S(=O)(=O)N3CCCC3)c1)=NO2 (configuration not stated)	-1%	0	?	16µM*	3%	-15%
O=C(c1ccc(S(=O)(=O)Cc2cc(F)ccc2F)c([N+](=O)[O-])c1)N1CCCCC1	-2%	-110*	?	23µM*	-9%	-14%
O=C(Nc1nc2n(n1)C(c1ccccc1)C=C(c1ccc(Cl)cc1)N2)c1ccco1 (configuration not stated)	nt	nt	21µM*	23µM*	nt	nt
CCOc1ccc(CN2CCNC(=O)C2CC(=O)NCc2csc(C(C)C)n2)cc1 (configuration not stated)	-7%	10	-17%	13%	4%	-6%
CC1CCc2c(C(=O)Nc3ccc(OC(F)(F)F)cc3)csc2C1 (configuration not stated)	-1%	-4	?	?	0%	-3%
COc1ccc(-c2c(-c3ccsc3)oc3ccc(N4CCOCC4)cc23)cc1	14%	-5	?	16µM*	12%	9%
Cc1ccc(S(=O)(=O)N2CCc3ccccc3CC2)cc1	-10%	-85*	-5%	?	-14%	0%
CC(C)n1c(NCc2cc(Cl)ccc2O)nc2ccccc21	-1%	-12	?	18µM*	1%	0%
Cc1ccc(NC(=S)c2ccc(N(C)C)cc2)cc1	5%	-4	-1%	-17%	-4%	8%
O=C(Oc1ccc(-c2nnco2)cc1)c1cc(S(=O)(=O)N2CCOCC2)ccc1F	-2%	4	-7%	-27%	nt	-8%
CC(C)(C)c1ccc(C(=O)N2CCC(c3nc4ccccc4o3)CC2)cc1	nt	nt	21µM*	15µM*	nt	nt

From PubChem BioAssay
